# “And” between values parts separate entries of the source, which are not always exact repeats. Identical values can stand only once. Compounds without any hit were thinned out: in the full panel of roughly 79,000, 15% have a hit. The source made the active and inactive calls. No stated cut-off is given here; in the data, active means growth inhibition above about 70%; inactive means the rest.
# Assay: NCI Yeast Anticancer Drug Screen. Data for the rad50 strain (AID 155);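 further: 0% = growth of vehicle-only cultures of the same strain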
# Conditions: S. cerevisiae rad50 strain growth inhibition, hits give high values
# Method: Growth inhibition of yeast strains with defined genetic alterations is measured as a screen for potential anti-cancer activity. Selected strains with alterations in DNA damage repair or cell cycle control were exposed to compounds and growth inhibition was measured relative to vehicle treated controls. The strain used in this assay is rad50
# [1] = at 5.0 µM (retest, dose inferred, filed as 0.5)
# [2] = at 50.0 µM (retest, dose inferred, filed as 5.0)
Compound,growth inhibition (at 1.2 µM),growth inhibition (at 3.7 µM),growth inhibition [1],growth inhibition (at 11.0 µM),growth inhibition (at 33.0 µM),growth inhibition [2],growth inhibition (at 50.0 µM),growth inhibition (at 100.0 µM)
CNC(=O)OCc1c(COC(=O)NC)c(C)n(-c2ccc(Cl)c(Cl)c2)c1C,-37% (inactive),-34% (inactive),25% (inactive),-16% (inactive),97% (active),97% (active),89.6% (active),97% (active)
Cc1c2ccncc2c(C)c2c1oc1ccccc12,53% (inactive),87% (active),92% (active),94% (active),97% (active),88% (active),39.2% (inactive),95% (active)
COc1ccc2[nH]c3c(C)c4cc[n+](C)cc4c(C)c3c2c1,22% (inactive) and 7% (inactive),35% (inactive) and 34% (inactive),29% (inactive) and 31% (inactive),60% (inactive),78% (active) and 88% (active),85% (active) and 82% (active),31.6% (inactive) and 64.8% (inactive),92% (active) and 94% (active)
COc1ccc2cc(CN3CCC(C4CCN(Cc5ccc6cc(OC)ccc6c5)CC4)CC3)ccc2c1,-2% (inactive),5% (inactive),1% (inactive),9% (inactive),26% (inactive),38% (inactive),88.8% (active),97% (active)
C=Cc1c(C)c(O)cc2c1-c1ccc(O)c(C)c1CC2,-20% (inactive),-3% (inactive),46% (inactive),12% (inactive),97% (active),75% (active),-24.6% (inactive),99% (active)
